Consider 5 compounds from PubChem BioAssay (EPA / NIEHS).

In assay [1] the target is Paired box protein Pax-6 (Homo sapiens) (UniProt P26367). The assay is described as follows: ATG_Pax6_CIS: Attagene CIS-FACTORIAL HepG2 Assay for human Paired Box 6 (PAX6) (AID 2282956). The conditions noted are these: HepG2 CIS-FACTORIAL PAX6 reporter transcription, RNA readout; actives raise or lower the signal. An outline of the steps:
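Multiplexed cis-reporter HepG2 system; 24 h treatment; reporter mRNA read by RT-PCR/CE fluorescence; bidirectional fit vs DMSO.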

A short description of assay [2]: ATG_PXRE_CIS: Attagene CIS-FACTORIAL HepG2 Assay for human Pregnane X Receptor Element (PXRE) (AID 2282957). The conditions noted are these: HepG2 Attagene CIS-FACTORIAL PXRE reporter, mRNA; actives raise or lower the signal. An outline of the steps: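 Transfect HepG2 with MRTUs (cis promoter elements); dose chemical, incubate 24 h; isolate RNA, RT with oligo(dT), PCR, 6-FAM label, HpaI cut, CE. Gain/loss fit vs DMSO.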

Assay [3] is described as follows: ATG_RORE_CIS: Attagene CIS-FACTORIAL HepG2 Assay for human RAR-related Orphan Receptor Element (RORE) (AID 2282959). The conditions noted are these: HepG2 Attagene cis-factorial RORE reporter, mRNA; actives raise or lower the signal. An outline of the steps:
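Cells were HepG2 carrying transfected cis-regulated reporter constructs, dosed for 24 hours. Total RNA was reverse-transcribed and reporter cDNA amplified, fluorescently labeled and sized by capillary electrophoresis. Activity was fitted bidirectionally relative to DMSO.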

For assay [4], the target named is Transcription factor Sp1 (Homo sapiens) (UniProt P08047). Put plainly: ATG_Sp1_CIS: Attagene CIS-FACTORIAL HepG2 Assay for human Specificity Protein 1 (Sp1) (AID 2282961). The conditions noted are these: HepG2 Sp1 cis-reporter transcription, actives raise or lower the signal. An outline of the steps:
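Endogenous Sp1 activity was gauged in human liver HepG2 cells bearing transfected reporter units under a cis-regulating promoter. After 24 h dosing, reporter mRNA was quantified by RT-PCR with capillary electrophoresis, and activity fitted bidirectionally versus DMSO.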

A short description of assay [5]: ATG_SREBP_CIS: Attagene CIS-FACTORIAL HepG2 Assay for human Sterol Regulatory Element Binding (SREBP) (AID 2282962). The note with it: HepG2 Attagene cis-factorial SREBP reporter, mRNA; actives raise or lower the signal. An outline of the steps: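 mRNA induction of transfected cis-promoter reporters in HepG2 cells, 24 h post-dose. Detection: RT-PCR with 6-FAM-labelled products, HpaI digest, capillary electrophoresis. DMSO served as negative control and baseline.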

The target in assay [6] is Signal transducer and activator of transcription 3 (Homo sapiens) (UniProt P40763). The assay is described as follows: ATG_STAT3_CIS: Attagene CIS-FACTORIAL HepG2 Assay for human Signal Transducer and Activator of Transcription 3 (STAT3) (AID 2282963). The conditions noted are these: HepG2, Attagene cis-factorial STAT3 reporter transcription; actives raise or lower the signal. An outline of the steps: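 HepG2 cells transiently transfected with cis-element-driven multiple reporter transcription units; after 24 h chemical exposure, reporter mRNA measured by RT-PCR, 6-FAM primer-extension labelling, HpaI digestion and capillary electrophoresis. Bidirectional fitting versus DMSO baseline.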

Assay [7] can be described thus: ATG_TA_CIS: Attagene CIS-FACTORIAL HepG2 Assay for human TA Basal Promoter (AID 2282964). The conditions noted are these: HepG2 Attagene CIS-factorial TA basal promoter reporter; actives raise or lower the signal. An outline of the steps:
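Background-control readout: TA basal promoter reporter mRNA, fitted in both directions relative to DMSO. Measured by RT-PCR and capillary electrophoresis 24 hours after treating HepG2 human liver cells transiently carrying multiplexed cis-regulated reporter constructs.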

Assay [8] can be described thus: ATG_TAL_CIS: Attagene CIS-FACTORIAL HepG2 Assay for human TAL Basal Promoter (AID 2282966).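 Also: background control endpoint measuring basal TAL promoter reporter mRNA not a specific factor.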 The note with it: HepG2 Attagene cis-factorial TAL promoter reporter; actives raise or lower the signal. An outline of the steps: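 Fluorescence of labelled reporter cDNA fragments, resolved by capillary electrophoresis, gave the readout. Human HepG2 liver cells carried transiently transfected cis-element reporter units and were treated for 24 hours; activity was fitted bidirectionally against DMSO.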

The nature of assay [9]: ATG_TGFb_CIS: Attagene CIS-FACTORIAL HepG2 Assay for human Transforming Growth Factor (TGF) (AID 2282967). The note with it: HepG2 Attagene CIS TGFb reporter, mRNA transcription; actives raise or lower the signal. An outline of the steps: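 Endogenous TGFB1-linked transcription factor activity read as reporter mRNA via RT-PCR and capillary electrophoresis, 24 h after dosing transiently transfected HepG2 cells. Gain or loss of signal fitted relative to DMSO.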

Assay [10] in a line: ATG_VDRE_CIS: Attagene CIS-FACTORIAL HepG2 Assay for human Vitamin D Receptor Element (VDRE) (AID 2282968). The conditions noted are these: HepG2 VDRE cis-reporter transcription, actives raise or lower the signal. An outline of the steps:
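HepG2 cells transiently transfected with cis-element reporter units, dosed 24 h; reporter mRNA measured by RT-PCR, 6-FAM labeling, HpaI digestion and capillary electrophoresis. Activity fitted bidirectionally against DMSO baseline.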

Assay [11] addresses Nuclear receptor subfamily 1 group I member 3 (Homo sapiens) (UniProt Q14994). Put plainly: ATG_CAR_TRANS: Attagene TRANS-FACTORIAL HepG2 Assay for human Constitutive Androstane Receptor (CAR) (AID 2282969; active = hit-call score of the fitted dose curve at least 0.9, where 1 is the maximum;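 also: activators raise reporter mRNA above DMSO so AC50 marks induction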). The note with it: HepG2 Attagene TRANS-FACTORIAL CAR reporter. An outline of the steps:
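HepG2 cells transiently transfected with multiplexed GAL4-UAS reporter units expressing chimeric NR-Gal4 proteins; compound exposure 24 h. Reporter mRNA measured by RT-PCR, 6-FAM labelling, HpaI digestion and capillary electrophoresis; gain-of-signal fitted against DMSO baseline.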

The target of assay [12] is X-box-binding protein 1 (Homo sapiens) (UniProt P17861). Put plainly: ATG_Xbp1_CIS: Attagene CIS-FACTORIAL HepG2 Assay for human X-box Binding Protein 1 (XBP1) (AID 2282972). The conditions noted are these: HepG2 XBP1 cis-element reporter, Attagene multiplex; actives raise or lower the signal. An outline of the steps: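 Fluorescence-labelled cDNA fragments from reporter transcripts, separated by capillary electrophoresis, give the signal. Source: HepG2 cells transfected with promoter-driven reporter units, harvested 24 h post-dose. DMSO served as reference for bidirectional curve fitting.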

Assay [13] in a line: ATG_M_19_TRANS: Attagene TRANS-FACTORIAL HepG2 Assay for M19 Transcription Factor (Internal Marker) (AID 2282974; active = hit-call score of the fitted dose curve at least 0.9, where 1 is the maximum). The conditions noted are these: HepG2 Attagene TRANS-FACTORIAL M19 internal marker reporter. An outline of the steps: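 Cells: human HepG2, transiently transfected with multiplexed reporter transcription units. Exposure: 24 h. Detection: RT-PCR of reporter mRNA with capillary electrophoresis. Analysis: gain-of-signal vs DMSO.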

Assay [14] is described as follows: ATG_GAL4_TRANS: Attagene TRANS-FACTORIAL HepG2 Assay for GAL4 (Internal Marker) (AID 2282976; active = hit-call score of the fitted dose curve at least 0.9, where 1 is the maximum). The note with it: HepG2 Attagene TRANS GAL4 internal marker reporter. An outline of the steps:
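First, HepG2 cells were transfected with reporter units under GAL4-UAS control. Next, they were treated with chemical for 24 h. Finally, RNA was reverse-transcribed, PCR-amplified, FAM-labelled and resolved by capillary electrophoresis, with induction scored against DMSO.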

Assay [15] in a line: ATG_Sox_CIS: Attagene CIS-FACTORIAL HepG2 Assay for human SRY-box transcription factor (SOX) (AID 2282960). The note with it: HepG2 Attagene cis-factorial SOX reporter, mRNA; actives raise or lower the signal. An outline of the steps: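 Transient MRTU transfection of HepG2; 24 h compound incubation; TriZol RNA, oligo(dT) RT, PCR, 6-FAM primer extension, HpaI cut, CE. Bidirectional fit, DMSO = baseline.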

Assay [16] can be described thus: ATG_TCF_b_cat_CIS: Attagene CIS-FACTORIAL HepG2 Assay for human T-Cell-Factor with beta-catenin (TCF/b-cat) (AID 2282965). The conditions noted are these: HepG2 TCF/beta-catenin cis-reporter transcription, actives raise or lower the signal. An outline of the steps:
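Using capillary electrophoresis as the read-out, labelled reporter cDNA fragments from transiently transfected HepG2 were sized and quantified. Exposure lasted 24 hours; activity in either direction was referenced to DMSO.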

Assay [17] deals with Estrogen receptor (Homo sapiens) (UniProt P03372). Put plainly: ATG_ERa_TRANS: Attagene TRANS-FACTORIAL HepG2 Assay for human Estrogen Receptor alpha (ERa) (AID 2282970; active = hit-call score of the fitted dose curve at least 0.9, where 1 is the maximum). The note with it: HepG2 Attagene TRANS ERa GAL4 reporter, mRNA. An outline of the steps:
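Human liver HepG2, transient transfection of multiple GAL4-UAS reporter units; TRANS format (exogenous NR-Gal4 chimera). 24 h dosing. Readout: reporter mRNA, RT-PCR, 6-FAM primer extension, HpaI digest, capillary electrophoresis. Positive direction vs DMSO.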

Assay [18] addresses Estrogen-related receptor gamma (Homo sapiens) (UniProt P62508). Put plainly: ATG_ERRg_TRANS: Attagene TRANS-FACTORIAL HepG2 Assay for human Estrogen-Related Receptor gamma (ERRg) (AID 2282977; active = hit-call score of the fitted dose curve at least 0.9, where 1 is the maximum;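 also: hits increase reporter signal over DMSO so potencies reflect activators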). The conditions noted are these: HepG2 Attagene TRANS reporter, ERRg transactivation. An outline of the steps: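 Transient HepG2 transfectants, 24 h compound exposure, GAL4-UAS reporter mRNA by RT-PCR/6-FAM labelling/capillary electrophoresis; positive direction vs DMSO.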

The structures appear in SMILES notation. Records with an inconclusive call do not appear. The source made the active and inactive calls. The calls were made as follows, unless noted: active = hit-call score of the fitted dose curve at least 0.9, where 1 is the maximum; inactive = score below 0.9.

Sequence of Paired box protein Pax-6 (Homo sapiens) (P26367 whole entry, looked up): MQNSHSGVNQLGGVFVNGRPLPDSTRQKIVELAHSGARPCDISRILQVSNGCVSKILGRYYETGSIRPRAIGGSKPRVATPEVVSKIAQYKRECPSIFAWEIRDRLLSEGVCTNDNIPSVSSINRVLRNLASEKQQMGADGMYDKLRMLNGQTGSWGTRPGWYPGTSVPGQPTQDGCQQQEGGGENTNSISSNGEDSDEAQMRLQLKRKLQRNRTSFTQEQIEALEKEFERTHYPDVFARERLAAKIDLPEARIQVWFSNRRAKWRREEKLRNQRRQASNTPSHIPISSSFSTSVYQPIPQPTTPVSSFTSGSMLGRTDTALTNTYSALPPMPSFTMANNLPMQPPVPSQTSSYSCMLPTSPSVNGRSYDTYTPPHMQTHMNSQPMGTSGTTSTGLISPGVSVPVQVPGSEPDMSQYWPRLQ
Sequence of Signal transducer and activator of transcription 3 (Homo sapiens) (P40763 whole entry, looked up): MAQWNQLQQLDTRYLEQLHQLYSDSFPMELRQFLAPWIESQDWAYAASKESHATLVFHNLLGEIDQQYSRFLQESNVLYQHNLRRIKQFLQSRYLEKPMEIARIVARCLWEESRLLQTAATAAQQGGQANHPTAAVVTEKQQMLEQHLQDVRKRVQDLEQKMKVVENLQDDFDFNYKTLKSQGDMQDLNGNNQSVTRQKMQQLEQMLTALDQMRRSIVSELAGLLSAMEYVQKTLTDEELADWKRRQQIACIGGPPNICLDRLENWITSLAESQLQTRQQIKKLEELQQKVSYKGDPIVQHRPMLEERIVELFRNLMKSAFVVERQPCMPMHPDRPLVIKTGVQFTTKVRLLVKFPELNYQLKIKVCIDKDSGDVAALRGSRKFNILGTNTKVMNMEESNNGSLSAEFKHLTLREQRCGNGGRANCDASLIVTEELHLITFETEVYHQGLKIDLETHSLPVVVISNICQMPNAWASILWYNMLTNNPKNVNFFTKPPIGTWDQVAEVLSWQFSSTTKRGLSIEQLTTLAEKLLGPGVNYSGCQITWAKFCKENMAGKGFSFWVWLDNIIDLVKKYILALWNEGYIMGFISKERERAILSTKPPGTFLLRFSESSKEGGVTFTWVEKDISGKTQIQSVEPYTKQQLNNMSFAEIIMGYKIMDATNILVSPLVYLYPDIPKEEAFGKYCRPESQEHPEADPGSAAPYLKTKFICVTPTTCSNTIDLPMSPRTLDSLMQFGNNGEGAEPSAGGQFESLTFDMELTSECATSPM
Sequence of Estrogen receptor (Homo sapiens) (P03372 whole entry, looked up, the tested form may be a part): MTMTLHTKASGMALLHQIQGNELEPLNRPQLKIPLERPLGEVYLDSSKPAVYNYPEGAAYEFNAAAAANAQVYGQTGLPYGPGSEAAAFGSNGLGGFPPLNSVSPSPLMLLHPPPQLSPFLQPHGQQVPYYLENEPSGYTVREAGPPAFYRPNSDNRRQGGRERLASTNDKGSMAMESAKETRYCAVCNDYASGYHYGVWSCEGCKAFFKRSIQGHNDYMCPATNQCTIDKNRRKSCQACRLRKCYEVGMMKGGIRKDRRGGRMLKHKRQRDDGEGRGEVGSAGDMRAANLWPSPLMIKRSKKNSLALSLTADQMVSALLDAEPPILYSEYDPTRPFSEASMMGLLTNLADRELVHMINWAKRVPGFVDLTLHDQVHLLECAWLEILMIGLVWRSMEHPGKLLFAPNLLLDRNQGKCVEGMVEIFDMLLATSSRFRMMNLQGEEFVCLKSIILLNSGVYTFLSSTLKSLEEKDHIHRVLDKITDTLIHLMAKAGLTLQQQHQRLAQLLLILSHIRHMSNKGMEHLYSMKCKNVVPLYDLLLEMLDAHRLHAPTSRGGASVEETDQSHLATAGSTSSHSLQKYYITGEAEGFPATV
Sequence of Transcription factor Sp1 (Homo sapiens) (P08047 whole entry, looked up): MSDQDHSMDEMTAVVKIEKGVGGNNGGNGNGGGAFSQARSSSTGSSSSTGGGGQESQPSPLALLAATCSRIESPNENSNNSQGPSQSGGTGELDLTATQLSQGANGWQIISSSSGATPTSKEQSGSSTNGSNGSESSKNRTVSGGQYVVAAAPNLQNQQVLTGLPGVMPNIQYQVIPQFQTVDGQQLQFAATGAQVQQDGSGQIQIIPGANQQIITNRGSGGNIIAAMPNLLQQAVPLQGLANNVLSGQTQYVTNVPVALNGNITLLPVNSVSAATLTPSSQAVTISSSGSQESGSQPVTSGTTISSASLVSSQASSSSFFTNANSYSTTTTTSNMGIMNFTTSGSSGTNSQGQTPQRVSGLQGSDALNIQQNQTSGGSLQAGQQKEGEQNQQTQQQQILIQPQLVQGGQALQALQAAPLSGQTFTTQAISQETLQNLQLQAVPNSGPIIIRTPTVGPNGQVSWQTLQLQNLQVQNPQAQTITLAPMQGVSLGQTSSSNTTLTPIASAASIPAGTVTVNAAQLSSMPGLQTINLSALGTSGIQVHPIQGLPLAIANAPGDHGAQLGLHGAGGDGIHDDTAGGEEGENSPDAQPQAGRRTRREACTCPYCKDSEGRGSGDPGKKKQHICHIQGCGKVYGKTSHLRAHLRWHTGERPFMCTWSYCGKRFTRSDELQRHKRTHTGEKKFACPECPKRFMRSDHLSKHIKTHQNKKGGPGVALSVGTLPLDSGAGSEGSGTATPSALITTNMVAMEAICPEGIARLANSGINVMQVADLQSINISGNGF
Sequence of X-box-binding protein 1 (Homo sapiens) (P17861 whole entry, looked up, the tested form may be a part): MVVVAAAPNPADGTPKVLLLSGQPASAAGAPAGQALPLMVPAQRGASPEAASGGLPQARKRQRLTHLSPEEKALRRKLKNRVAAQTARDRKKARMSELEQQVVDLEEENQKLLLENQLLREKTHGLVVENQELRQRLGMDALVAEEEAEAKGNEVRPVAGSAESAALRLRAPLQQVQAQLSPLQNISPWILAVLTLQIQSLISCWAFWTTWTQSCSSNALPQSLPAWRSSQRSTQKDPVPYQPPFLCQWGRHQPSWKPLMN
Sequence of Nuclear receptor subfamily 1 group I member 3 (Homo sapiens) (Q14994 whole entry, looked up, the tested form may be a part): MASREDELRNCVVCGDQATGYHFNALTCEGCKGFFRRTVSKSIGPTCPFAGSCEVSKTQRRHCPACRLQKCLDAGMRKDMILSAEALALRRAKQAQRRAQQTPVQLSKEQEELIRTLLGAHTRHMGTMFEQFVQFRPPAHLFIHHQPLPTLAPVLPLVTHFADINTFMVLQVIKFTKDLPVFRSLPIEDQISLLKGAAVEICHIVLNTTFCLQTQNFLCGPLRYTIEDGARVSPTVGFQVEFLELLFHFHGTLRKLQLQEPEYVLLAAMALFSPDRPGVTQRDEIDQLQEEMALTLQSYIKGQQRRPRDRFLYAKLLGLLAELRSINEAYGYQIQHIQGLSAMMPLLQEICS
Sequence of Estrogen-related receptor gamma (Homo sapiens) (P62508 whole entry, looked up, the tested form may be a part): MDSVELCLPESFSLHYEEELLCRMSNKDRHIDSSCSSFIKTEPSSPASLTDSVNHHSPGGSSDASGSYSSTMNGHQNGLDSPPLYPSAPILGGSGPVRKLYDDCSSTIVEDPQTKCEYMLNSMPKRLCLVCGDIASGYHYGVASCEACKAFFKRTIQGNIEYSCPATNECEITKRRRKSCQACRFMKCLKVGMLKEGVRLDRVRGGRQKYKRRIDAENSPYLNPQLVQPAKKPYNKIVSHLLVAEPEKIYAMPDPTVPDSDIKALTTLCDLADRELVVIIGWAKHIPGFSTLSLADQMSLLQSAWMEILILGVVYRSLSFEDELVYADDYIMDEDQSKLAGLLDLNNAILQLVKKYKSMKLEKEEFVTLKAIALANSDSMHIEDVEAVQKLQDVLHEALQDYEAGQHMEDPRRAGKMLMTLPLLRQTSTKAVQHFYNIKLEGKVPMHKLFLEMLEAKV

Regarding `O=C(O)c1cc(Cl)cc([N+](=O)[O-])c1Cl`, the result in assay [1], in [2], in assay [3], in assay [4], in assay [5] and in [6] was inactive. The compound was called inactive in assay [7], in [8], in assay [9], in assay [10], in assay [11] and in assay [12]. Besides, the compound was classed as inactive in [13] and in [14].
As for `CNC(=S)N(C)C`, the outcome in assay [1], in [2], in assay [3], in assay [15], in assay [4] and in assay [5] was inactive. Further, the call in [7], in assay [16], in assay [8], in assay [9], in assay [10] and in [11] was inactive. In addition, the result in assay [17], in [12] and in assay [14] was inactive.
Consider `Nc1ccc(N)c(Cl)c1`, for which the AC50 in assay [1] was 52.9 µM (active); in [2], 8.87 µM (active); in [5], 43.7 µM (active); in [10], 33.4 µM (active); in [17] it was 25.5 µM (active). The call in assay [15], in [4], in [6], in assay [7], in assay [16] and in assay [8] was inactive. Also, the compound was called inactive in assay [9], in [11], in assay [12] and in [13].
`CCCCC(CC)COCC1CO1` (stereo not drawn): the call in assay [1], in assay [2], in assay [3], in assay [15], in [4] and in assay [5] was inactive. Moreover, the outcome in [7], in [9], in assay [10], in assay [17], in [12] and in assay [14] was inactive. Besides, the compound was called inactive in assay [18].
As for `O=P(O)(O)Oc1ccccc1`, the outcome in [1], in assay [2], in assay [3], in [15], in assay [5] and in assay [6] was inactive. Further, the call in assay [7], in [16], in [8], in [10] and in [12] was inactive.

Usually AC50 stands for the midpoint of the concentration-response curve, whichever way the signal moves.
